Shown are actives, neighbours in structure and some others; about 31% of the full set was active somewhere.
CYP2C9 activ – CYP2C9 (human) activation; P11712; recombinant CYP2C9, luciferin-H conversion, luminescence; stronger effect = higher value; factor 1 = untreated enzyme, 0 = blocked; activation factor at 5 µM; 96,000 compounds, 1.4% hits;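 active = activation factor of 2 or more for CYP2C9 at a 5 µM dose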;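 note: 0 = sulfaphenazole-blocked wells and 1 = vehicle-only wells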
CYP2C9 inh – blocks human cytochrome P450 2C9; P11712; CYP2C9 Supersomes, luciferin-H conversion, luminescence; inhibition, % at 5 µM; 96,000 compounds, 20% hits;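 active = blocking of liver enzyme CYP2C9 beyond about 50% at 5 µM, limit read from the data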
PLAP activator – human PLAP activation. P05187. purified PLAP enzyme, luminescent substrate read-out; stronger effect = higher value. activation fold at 20 µM. 96,000 compounds, 1.2% hits; in the data active = activation fold above about 2
Target sequence (P05187 whole entry, looked up): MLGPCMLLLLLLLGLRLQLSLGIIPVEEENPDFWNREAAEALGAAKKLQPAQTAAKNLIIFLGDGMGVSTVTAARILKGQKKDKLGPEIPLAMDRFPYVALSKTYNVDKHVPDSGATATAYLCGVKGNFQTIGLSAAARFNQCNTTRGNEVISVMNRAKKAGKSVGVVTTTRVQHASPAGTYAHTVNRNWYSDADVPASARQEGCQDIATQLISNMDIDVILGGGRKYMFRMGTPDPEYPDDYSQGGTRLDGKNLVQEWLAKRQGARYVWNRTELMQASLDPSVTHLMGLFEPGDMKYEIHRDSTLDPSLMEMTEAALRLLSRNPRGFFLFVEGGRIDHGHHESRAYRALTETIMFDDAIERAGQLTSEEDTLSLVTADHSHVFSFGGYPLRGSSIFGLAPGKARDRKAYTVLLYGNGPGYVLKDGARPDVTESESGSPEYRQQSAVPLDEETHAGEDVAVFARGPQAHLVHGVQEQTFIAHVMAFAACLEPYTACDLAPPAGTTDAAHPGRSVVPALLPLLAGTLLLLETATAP
CYP2C19 activ – increases human CYP2C19 enzyme activity; P33261; recombinant CYP2C19, luciferin-H EGE luminescence; stronger effect = higher value; 0 = fully inhibited enzyme, 1 = untreated enzyme; activation factor at 5 µM; 96,000 tested, under 10 active; AID 1025;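 active = activation factor of at least 2 at 5 µM in the primary screen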;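 note: 0 = wells with 2.5 mM tranylcypromine and 1 = vehicle-only wells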
CYP2C19 inhib – inhibitors of human CYP2C19; P33261; inhibition, % at 5 µM; CYP2C19 Supersomes, luciferin-H EGE luminescence, 30 min; AID 778; 96,000 compounds, 21% hits;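 active = CYP2C19 inhibition above a set limit at 5 µM in the primary screen, cut at about 50% in these data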;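 note: plate controls were negative control wells for no effect and 2.5 mM tranylcypromine positive control for full effect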
Starred values were filed as active, the others as inactive.

SMILES	CYP2C9 activ	CYP2C9 inh	PLAP activator	CYP2C19 activ	CYP2C19 inhib
O=C(C1CC1)n1cc(C(=S)N2CCOCC2)c2ccccc21	0.8	23.3	1.1	0.6	43.9
Cc1ccc(-n2nnc3c(SCC(=O)NCC4CCCO4)ncnc32)cc1 (centres undefined)	0.4	63.9*	0.8	0.6	44.9
Cn1c(=O)cc(SCC(=O)N2CCCC2)c2ccc(Cl)cc21	1	-3.9	1.1	0.7	29.6
CCN(CC)c1ncccc1C(=O)NCc1cccs1	0.4	64.7*	0.9	0	98.8*
O=C(COc1ccccc1)N(CCc1ccccc1)c1nc(-c2ccc(F)cc2)cs1	0.2	80.6*	1	1	3.3
C=CCNc1oc(-c2ccc(OC)cc2)nc1C#N	0.7	31.2	0.9	0.5	49.0
CCC1=NN(C(=O)C(=O)Nc2ccccc2OC)C(O)(C(F)(F)F)C1 (centres undefined)	0.4	61.9*	1	0.8	15.4
Nc1nonc1C(=O)NCCNCc1c(OCc2ccccc2F)ccc2ccccc12	0.7	34.6	0.6	0.6	35.5
COc1cc2c(cc1OC)CN(CC(=O)Nc1ccc3c(c1)OCO3)CC2	0.6	40.2	1.1	0.8	15.8
CC1(C)NC(=O)N(CC(O)CN2CCCCC2)C1=O (centres undefined)	1	-0.3	0.9	1	-2.5
Cc1ccc2c(CC(=O)OCc3cc(=O)n4c(n3)sc3ccccc34)coc2c1	1.3	-25.4	1	1.1	-10.3
COc1ccc(N(C(=O)Cn2nnc(-c3ccc(Cl)cc3)n2)C(C(=O)NCC2CCCO2)c2ccc(C)cc2)cc1 (centres undefined)	0.9	6.7	0.9	1.1	-11.8
O=c1cc(O)n(-c2ccc(Cl)cc2)c(=S)[nH]1	0.6	42.9	1.7	0.9	12.5
COc1ccc(S(=O)(=O)Cc2ccc(C(=O)NCCCN3CCc4ccccc4C3)o2)cc1	0.1	87.6*	1.6	0.8	15.6
CCOc1ccc(-c2[nH]ncc2-c2ccc(OC)c(OC)c2)c(O)c1	0.2	84.3*	2.7*	0.2	83.7*
Cn1c(=O)c(C(=O)c2ccccc2)nc2ccccc21	1.4	-40.8	0.9	0.6	43.0
Cc1cccc(C(=O)Nc2ccccc2C(=O)OCc2c(C)noc2C)c1	0.1	86.2*	1.1	0.5	46.3
COC(=O)/C(=C\Nc1ccc(OC)cc1)NC(=O)c1ccc(Cl)cc1Cl	0.8	19.7	0.9	0.9	14.5
c1cc(CNc2ccc3c(c2)OCO3)ccn1	0.4	62.8*	1.2	0.3	71.0*
COc1ccc(CCNC(=O)c2c(O)c3cccc4c3n(c2=O)CC4)cc1OC	0.3	72.4*	1.3	0.4	55.3*
Cc1ccccc1NS(=O)(=O)c1ccc2[nH]cc(C(=O)N(C)Cc3ccco3)c(=O)c2c1	0.8	24.7	1.2	0.9	14.4
CC(C)c1ccc(OCC(=O)Nc2cccc3c2CCCC3)cc1	1	-3.3	1	0.9	8.4
COc1ccc(N2C(=O)CC(N3CCC(O)(c4ccc(Br)cc4)CC3)C2=O)cc1 (centres undefined)	1	4.8	1.2	1	-1.0
O=C(NCc1ccc2c(c1)OCO2)C1CCN(C(=O)Nc2ccc(Cl)cc2)CC1	1	1.5	1.4	1.1	-8.1
O=C(CCSc1nc(-c2ccco2)cc(C(F)(F)F)n1)NCc1ccccn1	0.3	68.8*	1.5	0.2	78.1*
SMILES	CYP2C9 activ	CYP2C9 inh	PLAP activator	CYP2C19 activ	CYP2C19 inhib
Cc1ccccc1-c1nc(CS(=O)(=O)CC(=O)NCCCN2C(C)CCCC2C)c(C)o1 (centres undefined)	0.7	25.6	1.5	0.8	17.3
COC(=O)c1c(NC(=O)c2ccc(C)c(S(=O)(=O)Nc3ccccc3C)c2)sc2c1CCCC2	0.4	59.2*	1.5	1	1.5
Cc1ccc(Cl)cc1N1CCN(C(=O)C2CCN(c3nnc(-n4cccc4)s3)CC2)CC1	0.1	85.1*	1.6	0.6	38.2
COc1ccc2cc(C(c3nnnn3Cc3ccc(F)cc3)N3CCCCCC3)c(=O)[nH]c2c1 (centres undefined)	0.9	11.0	1.7	0.9	5.7
Cc1cc(C)c(C#N)c(SCC(O)CS(=O)(=O)Cc2ccccc2)n1 (centres undefined)	0.3	72.0*	1.1	0	96.7*
CCN(CC)S(=O)(=O)c1ccc2oc(C(=O)NCC3COc4ccccc4O3)c(C)c2c1 (centres undefined)	0.2	75.5*	1.4	0.7	34.5
O=C(O)c1ccc2c(c1)N(Cc1ccccc1)C(=O)c1ccccc1S2=O (centres undefined)	0.6	40.6	1.1	1.2	-17.3
CC(C)n1c(C(=O)OCC(=O)NCc2ccc3c(c2)OCO3)cc2occc21	0.4	58.9*	1	0.9	11.6
Cc1ccc2[nH]c(=O)c(CN(Cc3ccccc3)Cc3nnnn3C3CCCC3)cc2c1	0.3	65.7*	1.6	0.1	93.2*
O=c1oc2ccccc2c2c1SC(C(F)(F)F)C2 (centres undefined)	0.8	23.9	1.1	0.6	41.0
COc1ccc(NC(=O)c2cccc(S(=O)(=O)N3CCOCC3)c2)cn1	0.7	29.6	0.9	0.9	11.6
Cc1ccc(-c2nc3ccc(NS(=O)(=O)c4ccccc4)cc3[nH]2)o1	0	100.3*	1.5	0	99.5*
Cc1ccc(NC(=S)NCc2ccccn2)cc1	0.3	69.2*	0.9	0.7	32.4
CCCN(CCC)S(=O)(=O)c1ccc(NC(=O)c2cc(C(=O)OC)cc([N+](=O)[O-])c2)cc1	1	-1.5	1	0.8	17.5
CN(Cc1ccccc1)C(=O)Cn1c(=O)oc2cc(S(=O)(=O)N3CCCC3)ccc21	0.3	65.0*	0.9	1	-1.4
CCNc1cc2oc(=O)c(CN3CCOCC3)c(C)c2cc1C	3.3*	-226.6	2*	0.8	21.7
COc1ccc(C(=O)Cc2cc(OC)c(OC)cc2[N+](=O)[O-])cc1	1.3	-30.3	1	0.9	8.2
Cc1ccc2nc(NC3=NCN(C4CCCCC4)CN3)nc(C)c2c1	1.1	-7.5	0.9	1.1	-11.4
Cn1ccnc1SCC(=O)Nc1cccc2ccccc12	1.6	-61.2	0.9	0	96.7*
Cn1c(=O)c2cc(S(=O)(=O)Nc3cccc(F)c3)ccc2n(C)c1=O	0.2	83.2*	1.2	0.2	76.3*
CC(C)NS(=O)(=O)c1ccc(OCC(=O)NCc2cccnc2)cc1	0.5	45.3	0.9	0.9	9.9
COC(=O)c1sccc1NC(=O)CN1CCN(c2ccc(F)cc2)CC1	0.5	53.9*	1.7	0.6	39.2
CC1CCCN(C(=O)COC(=O)c2ccc[nH]c2=O)C1 (centres undefined)	1	0.5	0.8	0.9	7.8
CCOC(=O)CSC1=C(C#N)C(c2ccccc2OC)CC(=O)N1 (centres undefined)	0.8	15.3	0.9	0.4	64.2*
O=c1sc2ccccc2n1COc1ccccc1	0.4	58.6*	0.4	0.1	89.0*
Cn1c(=O)n(C)c2cc(S(=O)(=O)N3CCOCC3)ccc21	1.1	-8.1	0.8	1.1	-9.2
O=C(O)C1CCCCC1C(=O)NCCc1ccncc1 (centres undefined)	0.3	66.7*	0.9	0.5	45.7
Cc1ccc(S(=O)(=O)/C(C#N)=C/c2c[nH]c3ccccc23)cc1	2.1*	-106.5	1	1.1	-13.1

Compound activity: PubChem, Sanford-Burnham Center for Chemical Genomics
